Experimental data: PubChem BioAssay (Tox21)
Results filed as inconclusive are left out. Calls of active or inactive are those of the source. Unless noted, calls follow the shape of the dose curve; as a rule, active = well fitted curve in the direction sought with a large enough effect in the repeat runs; inconclusive = weak or mixed curves; inactive = no such curve, though single readings can be large; an effect the other way counts as inactive or inconclusive.

Legend:
[1] = qHTS assay to identify small molecule agonists of the vitamin D receptor (VDR) signaling pathway - cell viability counter screen (AID 743224); also: series mostly up to about 63 µM; nearly all actives have a fitted effect of over 50% in size
Method in brief: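 Compounds were pin-transferred onto VDR-bla cells plated 4 h earlier; following 16 h incubation at 37C, cell viability was quantified by CellTiter-Glo luminescence after 30 min at room temperature.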

[2] = qHTS assay to identify small molecule agonists of the NFkB signaling pathway (AID 1159509; active = well fitted curve in the direction sought with a large enough effect in the signal ratio in the repeat runs, not every such curve was filed as active; the % refers to the signal ratio; also: series mostly up to about 61 µM)
Method in brief: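 Beta-lactamase reporter assay run in quantitative high-throughput format on an NF-kB-responsive ME-180 line, with 5 hr compound treatment and a FRET-based blue/green fluorescence readout.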

[3] = qHTS assay to identify small molecule agonists of the NFkB signaling pathway - cell viability counter screen (AID 1159515; calls by dose curve; also: series mostly up to about 61 µM; nearly all actives have a fitted effect of over 55% in size)
Method in brief: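 Parallel cytotoxicity counter screen in ME-180 cells carrying an NFkB-response-element beta-lactamase reporter, 2,000 cells/well. Compound exposure lasted 5 hr at 37 C, 5% CO2. Cell viability was quantified by CellTiter-Glo luminescence.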

[4] = qHTS assay to identify small molecule agonists of the endoplasmic reticulum stress response signaling pathway (AID 1159516; active = well fitted activation curve with a large enough effect in the signal ratio in the repeat runs, not every such curve was filed as active; the % refers to the signal ratio)
Method in brief: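 Using a HeLa line with an ESRE-driven beta-lactamase gene, agonist activity was measured by FRET substrate fluorescence (460 and 530 nm emission) after cells were treated with compounds for 5 hr at 37 C and 5% CO2.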

[5] = qHTS assay to identify small molecule antagonists of the retinoid-related orphan receptor gamma (ROR-gamma) signaling pathway - cell viability counter screen (AID 1159520); also: nearly all actives have a fitted effect of over 50% in size
Method in brief: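 Cytotoxicity was read from cellular ATP (CellTiter-Glo luminescence) after 16 hr at 37 C with 1 uM doxycycline induction. The inducer was added 2 hr after compound transfer to Tet-on ROR gamma CHO cells.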

[6] = biological target: Nuclear receptor ROR-gamma (Homo sapiens) (UniProt P51449); assay: qHTS assay to identify small molecule antagonists of the retinoid-related orphan receptor gamma (ROR-gamma) signaling pathway (AID 1159521;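 also: CHO cells with doxycycline inducible ROR-gamma driving an RORE luciferase reporter; top concentration of the series differs between compounds; nearly all actives have a fitted effect of over 50% in size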)
Method in brief: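 CHO Tet-on RORγ, RORE-luc reporter. Cpd 2 h pre-incubation, then dox hyclate 1 uM final, 16 h, 37 C/5% CO2. ONE-Glo luminescence; decrease = antagonist.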

[7] = qHTS assay to identify small molecule agonists of the AP-1 signaling pathway (AID 1159526; calls by dose curve)
[8] = biological target: Retinoic acid receptor RXR-alpha (Homo sapiens) (UniProt P19793); assay: qHTS assay to identify small molecule agonists of the RXR signaling pathway (AID 1159527; calls by dose curve; also: nearly all actives have a fitted effect of over 35% in size)
Method in brief: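 Read-out: beta-lactamase FRET ratio (405 nm excitation, 460 and 530 nm emission) after 2 hr substrate loading at room temperature. Cells were RXR-alpha-UAS-bla HEK 293T treated with compounds for 16 hr in 2% charcoal-stripped FBS medium.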

[9] = qHTS assay to identify small molecule agonists of the RXR signaling pathway - cell viability counter screen (AID 1159529); also: series mostly up to about 77 µM; nearly all actives have a fitted effect of over 50% in size
Method in brief: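 HEK 293T RXRa-bla cells, 2% CS-FBS; 5 h settle; cpd 16 h 37 C, 5% CO2; CellTiter-Glo 30 min RT, luminescence. Tetraoctyl ammonium bromide as positive control.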

[10] = qHTS assay to identify small molecule antagonists of the retinoid acid receptor (RAR) signaling pathway - cell viability counter screen (AID 1159551); also: nearly all actives have a fitted effect of over 35% in size
Method in brief: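 ATP-based viability, C3RL4 cells, 6 h at 37 C with 1 uM final retinol co-added after compound; luminescence read 30 min post CellTiter-Glo, RT.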

[11] = qHTS assay to identify small molecule antagonists of the retinoic acid receptor (RAR) signaling pathway (AID 1159552; also: nearly all actives have a fitted effect of over 50% in size)
Method in brief: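 Cells of the C3RL4 line were seeded, incubated overnight, then dosed with compounds in DMSO followed immediately by retinol (1 uM final). Six hours later luciferase detection reagent went in; signal was measured after 30 min at RT.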

[12] = qHTS assay to identify small molecule antagonists of the estrogen related receptor (ERR) signaling pathway from Tox21 library - cell viability counter screen (AID 1224834); also: nearly all actives have a fitted effect of over 30% in size
Method in brief: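 Compounds in DMSO were pinned onto ERR cells that had been incubated for 6 h, and the plates were held at 37 C for 17.5 h. CellTiter-Fluor reagent was then added and fluorescence was measured after 30 min.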

[13] = biological target: Luciferin 4-monooxygenase (Photinus pyralis) (UniProt P08659); assay: qHTS assay to identify small molecule inhibitors of firefly luciferase (AID 1224835); also: series mostly up to about 120 µM; nearly all actives have a fitted effect of over 25% in size
Method in brief: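 Inhibition of purified Photinus luciferase is measured by luminescence. Substrate levels (D-luciferin, ATP) sit at their KM values. Each compound is tested in a concentration series.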

[14] = qHTS assay to identify small molecule agonists of the constitutive androstane receptor (CAR) signaling pathway - cell viability counter screen (AID 1224836); also: series mostly up to about 92 µM; nearly all actives have a fitted effect of over 45% in size
Method in brief: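 HepG2-CYP2B6-hCAR, 2500 cells/well, 4 h pre-incubation; cpd 15 conc + PK11195 0.75 uM final; 23 h, 37 C/5% CO2; CellTiter-Fluor, fluorescence.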

[15] = qHTS assay to identify small molecule antagonists of the constitutive androstane receptor (CAR) signaling pathway - cell viability counter screen (AID 1224837); also: series mostly up to about 92 µM; nearly all actives have a fitted effect of over 45% in size
Method in brief: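 Cells are seeded, rested 4 hr at 37 C/5% CO2, dosed with compound (15-point series) and 50 nM CITCO, incubated a further 23 hr, and then CellTiter-Fluor reagent is added before fluorescence is read. The line is HepG2 with stable hCAR and CYP2B6-2.2kb.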

[16] = biological target: Nuclear receptor subfamily 1 group I member 3 (Homo sapiens) (UniProt Q14994); assay: qHTS assay to identify small molecule antagonists of the constitutive androstane receptor (CAR) signaling pathway (AID 1224838);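 also: HepG2 cells stably expressing hCAR with CYP2B6 luciferase reporter stimulated by CITCO; nearly all actives have a fitted effect of over 40% in size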
Method in brief: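 Luminescence from a CYP2B6-2.2kb promoter reporter in hCAR-expressing HepG2 cells reflects CAR signaling. Cells received compounds at 15 concentrations and 50 nM CITCO (final), then incubated 24 h at 37 C/5% CO2.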

[17] = qHTS assay to identify small molecule antagonists of the vitamin D receptor (VDR) signaling pathway - cell viability counter screen (AID 743225); also: nearly all actives have a fitted effect of over 50% in size
Method in brief: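 Read-out: CellTiter-Glo luminescence measured 30 min after reagent addition at room temperature. Cells were VDR-bla HEK 293T exposed 16 h at 37C, 5% CO2, to compound with 3 nM final calcitriol agonist.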

[18] = qHTS assay to identify small molecule agonists of the AP-1 signaling pathway - cell viability counter screen (AID 1159525; calls by dose curve; also: nearly all actives have a fitted effect of over 55% in size)
Method in brief: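 Intracellular ATP by Cell Titer Glo luminescence (30 min, RT) in the same ME-180 AP-1-bla wells after the 5 h compound exposure at 37 °C. Normalised to tetra n-octyl ammonium bromide and DMSO controls.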

[19] = qHTS assay to identify small molecule agonists of the retinoic acid receptor (RAR) signaling pathway (AID 1159553)
Method in brief: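 Quantitative high-throughput format: the Tox21 10K library was tested on C3RL4 RARE-luciferase cells for 6 hr at 37 C and 5% CO2, with luminescence measured after a 30 min room-temperature reagent step.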

[20] = qHTS assay to identify small molecule agonists of the endoplasmic reticulum stress response signaling pathway - cell viability counter screen (AID 1159517; calls by dose curve)
Method in brief: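 After overnight attachment, ESRE-bla HeLa cells were treated with Tox21 library compounds for 5 hr. CellTiter-Glo luminescence, read 30 min post-addition at room temperature, reported viability.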

Measured: Potency

Retinoic acid receptor RXR-alpha (Homo sapiens), sequence (P19793 whole entry, looked up): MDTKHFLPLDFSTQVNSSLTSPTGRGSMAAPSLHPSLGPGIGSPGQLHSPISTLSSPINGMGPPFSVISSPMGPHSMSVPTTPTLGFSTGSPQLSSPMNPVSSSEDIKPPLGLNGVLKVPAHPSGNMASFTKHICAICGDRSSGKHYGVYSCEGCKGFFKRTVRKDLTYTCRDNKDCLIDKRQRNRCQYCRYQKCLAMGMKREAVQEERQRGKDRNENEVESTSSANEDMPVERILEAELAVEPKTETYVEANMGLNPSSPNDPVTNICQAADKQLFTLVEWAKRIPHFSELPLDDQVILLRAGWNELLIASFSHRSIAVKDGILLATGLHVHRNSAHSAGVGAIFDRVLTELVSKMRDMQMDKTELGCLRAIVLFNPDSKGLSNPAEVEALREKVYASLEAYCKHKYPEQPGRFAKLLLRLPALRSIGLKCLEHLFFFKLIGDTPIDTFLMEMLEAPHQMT
Nuclear receptor subfamily 1 group I member 3 (Homo sapiens), sequence (Q14994 whole entry, looked up): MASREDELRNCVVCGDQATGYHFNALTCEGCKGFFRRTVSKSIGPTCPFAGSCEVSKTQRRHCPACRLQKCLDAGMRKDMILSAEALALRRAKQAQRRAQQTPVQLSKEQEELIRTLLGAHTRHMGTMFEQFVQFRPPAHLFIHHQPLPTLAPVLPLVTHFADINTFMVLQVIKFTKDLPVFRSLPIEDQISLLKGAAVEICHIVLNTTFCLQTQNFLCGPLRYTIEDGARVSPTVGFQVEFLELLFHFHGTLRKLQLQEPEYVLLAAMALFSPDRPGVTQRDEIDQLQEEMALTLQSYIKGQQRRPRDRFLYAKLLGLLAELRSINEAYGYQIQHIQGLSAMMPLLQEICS
Luciferin 4-monooxygenase (Photinus pyralis), sequence (P08659 whole entry, looked up): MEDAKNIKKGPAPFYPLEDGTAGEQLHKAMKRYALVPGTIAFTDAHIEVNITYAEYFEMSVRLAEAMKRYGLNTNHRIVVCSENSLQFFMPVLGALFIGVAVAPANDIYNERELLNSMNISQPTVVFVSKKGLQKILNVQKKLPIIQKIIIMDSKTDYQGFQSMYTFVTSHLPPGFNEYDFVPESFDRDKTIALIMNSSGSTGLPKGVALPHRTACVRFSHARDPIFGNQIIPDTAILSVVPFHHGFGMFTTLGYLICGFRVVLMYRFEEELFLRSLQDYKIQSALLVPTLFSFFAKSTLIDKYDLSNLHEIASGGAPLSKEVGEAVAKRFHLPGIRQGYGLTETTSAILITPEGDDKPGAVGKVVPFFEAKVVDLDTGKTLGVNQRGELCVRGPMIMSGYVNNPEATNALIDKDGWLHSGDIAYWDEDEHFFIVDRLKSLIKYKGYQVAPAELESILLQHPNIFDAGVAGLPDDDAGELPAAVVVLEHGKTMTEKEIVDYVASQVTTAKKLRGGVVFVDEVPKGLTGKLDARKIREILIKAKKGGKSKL

CN(C)CC/C=C1/c2ccccc2COc2ccc(CC(=O)O)cc21
inactive: [1] | [2] | [3] | [4] | [5] | [6] | [7] | [8] | [9] | [10] | [11] | [12] | [13] | [14] | [15] | [16]

NCC1(Cc2noc(=O)[nH]2)CCCCC1
inactive: [1] | [17] | [2] | [3] | [4] | [5] | [6] | [18] | [7] | [8] | [9] | [11] | [19] | [12] | [13] | [14] | [15] | [16]

CCC(=O)Oc1ccc2c(c1)CC[C@@H]1[C@@H]2CC[C@@]2(C)[C@H]1C[C@@H](OC(=O)CC)[C@@H]2OC(=O)CC
inactive: [1] | [17] | [2] | [3] | [4] | [5] | [7] | [8] | [9] | [11] | [19] | [13] | [14] | [15] | [16]

CCCC(=O)OCCC(C)CCC=C(C)C (stereo unspecified)
inactive: [1] | [2] | [3] | [4] | [5] | [18] | [7] | [8] | [9] | [10] | [11] | [19] | [13] | [14] | [15] | [16]

COc1cc2c(cc1OC)CN(C(=O)[C@H](C)N[C@@H](CCc1ccccc1)C(=O)O)[C@H](C(=O)O)C2
inactive: [1] | [3] | [4] | [20] | [5] | [6] | [18] | [7] | [8] | [9] | [10] | [11] | [19] | [12] | [13] | [14] | [15] | [16]

C=CCSSCCC
inactive: [1] | [17] | [2] | [3] | [4] | [20] | [5] | [7] | [8] | [9] | [11] | [19] | [12] | [13] | [14] | [15] | [16]

CC1(C)Cc2cccc(N)c2O1
inactive: [17] | [2] | [3] | [4] | [5] | [7] | [8] | [9] | [10] | [11] | [19] | [12] | [13] | [14] | [15] | [16]
